# Test results as given in PubChem BioAssay (EPA / NIEHS).
# Results filed as inconclusive are left out. Activity calls are given as the source filed them. The calls were made as follows: active = hit-call score of the fitted dose curve at least 0.9, where 1 is the maximum; inconclusive = response in the unintended direction; inactive = score below 0.9.
# Read-out: ABC Transporter (ABCB11), ABCB11 (gene 8647)
# Assay: CLD_ABCB11_6hr: CellzDirect (CLD) Gene Expression Assay for ABC Transporter (ABCB11) at 6 hours (AID 2283675);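 also: hits raise ABCB11 mRNA level so AC50 marks induction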
# Protocol: CLD_6hr is a cell-based, multiplexed-readout assay that uses hepatocyte, a human liver primary cell, with measurements taken at 6 hours after chemical dosing in a 96-well plate.CLD_ABCB11_6hr is one of 16 assay component(s) measured or calculated from the CLD_6hr assay. It is designed to make measurements of mRNA induction, a form of inducible reporter, as detected with chemiluminescence signals by Quantitative Nuclease Protection Assay (qNPA) technology.Data from the assay component CLD_ABCB11_6hr was analyzed at the endpoint, CLD_ABCB11_6hr, in the positive analysis fitting direction relative to DMSO as the negative control and baseline of activity. Using a type of inducible reporter, gain-of-signal activity can be used to understand changes in the reporter gene as they relate to the gene ABCB11. Furthermore, this assay endpoint can be referred to as a primary readout. To generalize the intended target to other relatable targets, this assay endpoint is annotated to the transporter intended target family, where subfamily is ABC transporter.
# Human hepatocyte cultures were treated daily for two consecutive days with fresh dosing solutions containing appropriate concentrations of the 320 ToxCast chemicals (chemical identities were blinded to CellzDirect and other ToxCast collaborators), vehicle control (0.2% DMSO), and positive control inducers as summarized in Table 1. Due to the large number of treatment groups and chemicals examined, the ToxCast chemicals were divided into two groups (spanning two independent cultures of hepatocytes from separate donor preparations (Hu778: ToxCast plates 1 and 2; Hu776: ToxCast plates 3 and 4). Each preparation of human hepatocyte cultures was treated with respective vehicle control, medium only control, set of six positive controls/reference chemicals for the five hepatic receptor pathways, and a subset of eight of the ToxCast chemicals (indoxacarb, pyrithiobac-sodium, norflurazon, cyhalofop-butyl, methomyl, thiram, acetochlor, and propiconazole). These replicate data, coupled with internal replicates designed within the blinded ToxCast chemical library, provided additional data to evaluate interindividual differences between hepatocyte preparations and their potential impact on chemical profiles.Cell morphology and integrity were evaluated using phase-contrast microscopy as an indicator of hepatocyte cell health (Tyson & Green, 1987). Cultures for each treatment group (i.e., media, vehicle [0.2% DMSO], positive control inducers [multiple concentrations], and the ToxCast chemicals [multiple concentrations]) were observed and cell morphology was assessed relative to vehicle control cultures at each harvest time point (0, 6, 24, or 48 h). […] Images were evaluated at the conclusion of the study to assess changes in cell integrity and account for the effects of chemical exposure on uncharacteristic changes in concentration-dependent gene expression profiles. The results from these determinations of apparent cytotoxicity were annotated (yes/no) alongside the corresponding qNPA data for reference.At the conclusion of each treatment period, hepatocyte cultures (96-well) were washed with 1 volume of HBSS, lysed by addition of 25 ul ArrayPlate lysis buffer (HTG, Tucson, AZ), and 70 ul/well of Denaturation Oil, denatured by incubation at 95C for 10 min, and frozen at approximately -70C until analysis by nuclease protection assay (qNPA) (Roberts et al., 2007). For qNPA analysis, cell lysates were thawed at 50C for approximately 30 min, qNPA probes were added, and samples were incubated at 95C for 10 min to begin the detection process by denaturing the target RNA, dissociating the duplexes and secondary structure hybridization. At the conclusion of the hybridization period, S1 nuclease reagent was added to each sample to digest all nonprotected nucleotides at 50C for 60-90 min. […]
row,SMILES,outcome
1,CC(C)(C)c1ccc(CSc2cnn(C(C)(C)C)c(=O)c2Cl)cc1,inactive
2,CC(Oc1ccc(Cl)cc1Cl)C(=O)O (stereo not given),inactive
3,CNC(=S)S,inactive
4,COc1ccc(C(c2ccc(OC)cc2)C(Cl)(Cl)Cl)cc1,inactive
5,O=C(O)c1nc(Cl)ccc1Cl,inactive
6,N#Cc1nn(-c2c(Cl)cc(C(F)(F)F)cc2Cl)c(N)c1S(=O)C(F)(F)F (stereo not given),inactive
7,CCc1nn(C)c(C(=O)NCc2ccc(C(C)(C)C)cc2)c1Cl,inactive
8,C#CCOS(=O)OC1CCCCC1Oc1ccc(C(C)(C)C)cc1 (stereo not given),inactive
9,OC(c1ccc(Cl)cc1)(c1cncnc1)c1ccccc1Cl (stereo not given),inactive
10,CCCCOC(=O)c1ccccc1C(=O)OCCCC,inactive
11,COC(=O)N(OC)c1ccccc1COc1ccn(-c2ccc(Cl)cc2)n1,inactive
12,Oc1ccccc1-c1ccccc1,inactive
13,CCOC(=O)C(Cl)Cc1cc(-n2nc(C)n(C(F)F)c2=O)c(F)cc1Cl (stereo not given),inactive
14,COP(=S)(OC)Oc1nc(Cl)c(Cl)cc1Cl,inactive
15,COc1nc(C)nc(NC(=O)NS(=O)(=O)c2ccccc2Cl)n1,inactive
16,CCCN(CCC)c1c([N+](=O)[O-])cc(S(N)(=O)=O)cc1[N+](=O)[O-],inactive
17,Cc1c(F)c(F)c(COC(=O)C2C(/C=C(\Cl)C(F)(F)F)C2(C)C)c(F)c1F (stereo not given),inactive
18,COC(=O)C=C(C)OP(=O)(OC)OC,inactive

row,SMILES,outcome
1,CCCCNC(=O)OCC#CI,inactive
2,Cc1ccc(-c2c(Cl)nc(C#N)n2S(=O)(=O)N(C)C)cc1,inactive
3,COP(N)(=O)SC (stereo not given),inactive
4,N#Cc1cc(Br)c(O)c(Br)c1,inactive
5,CN(C)C(=S)SSC(=S)N(C)C,inactive
6,COC(=O)C(C)Oc1ccc(Oc2ccc(Cl)cc2Cl)cc1 (stereo not given),inactive
7,CO/C=C(/C(=O)OC)c1ccccc1Oc1cc(Oc2ccccc2C#N)ncn1,inactive
8,CCCCC(CC)COC(=O)c1ccccc1C(=O)OCC(CC)CCCC (stereo not given),inactive
9,CCOC(=O)CC(SP(=S)(OC)OC)C(=O)OCC (stereo not given),inactive
10,CCCCNC(=O)n1c(NC(=O)OC)nc2ccccc21,inactive
11,C=CCC1=C(C)[C@@H](OC(=O)[C@@H]2[C@@H](C=C(C)C)C2(C)C)CC1=O,inactive
12,COC(=O)c1ccccc1C(=O)OC,inactive
13,CCOP(=S)(OCC)SCn1c(=O)oc2cc(Cl)ccc21,inactive
14,CCOc1cc(Oc2ccc(C(F)(F)F)cc2Cl)ccc1[N+](=O)[O-],inactive
15,CS/C(C)=N/OC(=O)N(C)SN(C)C(=O)O/N=C(\C)SC,inactive
16,CCON=C(CC)C1=C(O)CC(c2c(C)cc(C)cc2C)CC1=O (stereo not given),inactive
17,COc1nc(C)nc(NC(=O)NS(=O)(=O)c2ccccc2CCC(F)(F)F)n1,inactive
